Laboratory results: PubChem BioAssay AID1626 (SRMLSC, 2009)
“And” between values parts separate entries of the source, which are not always exact repeats. Equal entries are not always repeated. Out of some 220,000 compounds screened, about 2,000 (0.91%) were called active. About 2% were inconclusive and are not listed. Rule as the data show it: inconclusive = inhibition above about 80% without an active follow-up result; inactive = below that; test concentration not stated here. A selection follows. Potency and affinity values are given separately.

Test: M. tuberculosis H37Rv growth inhibitors, H37Rv strain (AID 1626);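 also: bacteria incubated seven days before Alamar blue readout; 0% = bacteria only wells and 100% = bacteria with antibiotic wells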
Conditions: active compounds read high, concentration not given here

Structure (SMILES) | inhibition
Cc1n[nH]c(=O)n1-c1ccc(OCc2ccccc2)cc1 | -0.14% (inactive)
Cc1cc(-c2nnc(SCC(=O)c3ccc(F)cc3)o2)no1 | 3.52% (inactive)
CCN1CCN(c2nc(-c3ccccn3)nc3ccccc23)CC1 | -2.25% (inactive)
c1ccc2c(N3CCCCCC3)nc(-c3ccncc3)nc2c1 | 37% (inactive)
c1cncc(-c2nc(N3CCOCC3)c3ccccc3n2)c1 | -2.03% (inactive)
CN1CCN(c2nc(-c3ccccn3)nc3ccccc23)CC1 | 10.9% (inactive)
c1ccc2c(N3CCOCC3)nc(-c3ccncc3)nc2c1 | -3.11% (inactive)
Fc1ccccc1-c1nc(N2CCCCC2)c2ccccc2n1 | 7.2% (inactive)
CCn1cc(C(=O)N2CCN(c3ccc([N+](=O)[O-])cc3)CC2)c(=O)c2ccc(C)nc21 | 6.57% (inactive)
O=S(=O)(O)c1nc2ccccc2[nH]1 | -0.16% (inactive)
Cc1cc(=O)[nH]c(N/N=C/c2cc(C)n(-c3ccccc3)c2C)n1 | -2.65% (inactive)
S=C(Nc1ccc(Cl)cc1)NC1CC2CCCC(C1)N2C1CC1 (stereo not given) | -1.32% (inactive)
Cc1ccc(-n2c(C(C)n3nc(C)c([N+](=O)[O-])c3C)n[nH]c2=S)cc1 (stereo not given) | 3.01% (inactive)
Cc1ccc(C(=O)CSC2=NC(N)=C(C#N)C3(CCCCC3)C2C(N)=O)cc1 (stereo not given) | -12.2% (inactive)
FC(F)(F)c1nnc2ccc(N3CCCC3)nn12 | -2.32% (inactive)
Fc1c(F)c(C(F)(F)F)c(F)c(F)c1N1CCN(c2ccc3nnc(C(F)(F)F)n3n2)CC1 | 8.98% (inactive)
COc1ccc(NC(=O)COc2ncnc3ccccc23)cc1S(=O)(=O)N1CCOCC1 | -8.54% (inactive)
CCCc1[nH]n(-c2nc3ccccc3s2)c(=O)c1C=NCCCOC | -3.55% (inactive)
Cc1cc(Nc2ccccc2)n(-c2ccc(Br)cc2)n1 | -7.48% (inactive)
CC(=O)Nc1cc(C)nn1-c1nc(C)cc(C)n1 | 3.43% (inactive)
Cc1ccc(C)c(C(=O)Nc2cc(C)nn2-c2nc(C)cc(C)n2)c1 | 22% (inactive)
COc1ccc(Nc2cc(C)nc(N3CCOCC3)n2)cc1 | 10.4% (inactive)
CNc1cc(C)nc(-n2nc(C)cc2C)n1 | 13% (inactive)
Cc1cc(Nc2ccccc2)n(-c2ccccc2)n1 | 1.16% (inactive)
O=C(c1ccc(Cl)nc1)N1CCN(S(=O)(=O)c2ccc(Cl)cc2)CC1 | 5.1% (inactive)

Structure (SMILES) | inhibition
Cc1ccc(/C=C(/C#N)C(=O)NC(C)c2ccccc2)o1 (stereo not given) | 5.5% (inactive)
CCCC(c1nnnn1C(C)(C)CC)N1CCN(C2CCCC2)CC1 (stereo not given) | 3.73% (inactive)
CC(=O)Nc1ccccc1C(=O)C(=O)Nc1ccc(C(=O)N2CCOCC2)cc1 | -0.85% (inactive)
Cc1ccc(C2C(C(=O)c3sc(C)nc3C)=C(O)C(=O)N2CCN(C)C)o1 (stereo not given) | -6.12% (inactive)
COc1ccc(S(=O)(=O)Nc2ccc(N3CCOCC3)cc2)cc1[N+](=O)[O-] | -1.81% (inactive)
COC(CNc1cc(=O)oc2ccccc12)OC | 3.54% (inactive)
O=C(COC(=O)CC1CC2CCC1C2)Nc1c(F)cccc1F (stereo not given) | -6.22% (inactive)
CCCCOC(=O)c1ccc(NC(=O)c2c(OC)cccc2OC)cc1 | -7.36% (inactive)
CCCCNc1ccc(C(=O)OCCN(C)C)cc1 | 5.64% (inactive)
CCN(CC)CCNC(=O)C(=O)Nc1ccc(C(=O)OC)cc1 | 0.58% (inactive)
CCOC(=O)c1ccc(NC(=O)C(=O)NCCc2ccc(OC)cc2)cc1 | 2.35% (inactive)
CCN(CC)CCNC(=O)c1ccc(NC(C)=O)cc1 | -2.03% (inactive) and 6.46% (inactive)
CCOC(=O)c1ccc(NC(=S)NCc2cccnc2)cc1 | -9.64% (inactive)
CCCCOC(=O)c1ccc(NC(C)=O)cc1 | 58.3% (inactive)
CCCCOC(=O)c1ccc(NC(=O)C(=O)NCc2ccco2)cc1 | 5.24% (inactive)
CCOc1cc(CNc2ccc(N(C)C)cc2)cc(Br)c1OCC(=O)NC(C)(C)C | 13.9% (inactive)
O=C(Cn1nnc2ccccc21)OCc1ccccc1 | 3.11% (inactive)
CC(C(=O)Nc1ccc(C(=O)O)cc1)N1C(=O)c2ccccc2C1=O (stereo not given) | 2.02% (inactive)
CC1C(=O)NN=C1C(=O)N/N=C/c1ccco1 (stereo not given) | 4.15% (inactive)
N/C(CN1CCCC1=O)=N\OC(=O)c1ccccc1Cl | -4.21% (inactive)
CC(C)(C)C(=O)Nc1ccc(N=Nc2ccccc2)cc1 | 1.74% (inactive)
COc1ccc(C2=NOC(C)(c3nnc(-c4ccncc4)o3)C2)cc1 (stereo not given) | 3.27% (inactive)
O=C(c1csc2c1CCCC2)N1CCCCC1 | -7.91% (inactive)
Cc1ccc2c(c1)NC(=O)C(CC(=O)NCCCN1CCc3ccccc3C1)O2 (stereo not given) | -7.1% (inactive)
Cc1cc(=O)oc2cc(OC(=O)c3ccccc3)ccc12 | 70% (inactive)

Structure (SMILES) | inhibition
COCCOC(=O)c1c(C)oc2ccc(OS(C)(=O)=O)cc12 | 10.4% (inactive)
COCCOC(=O)c1c(C)oc2ccc(OC(=O)N(C)C)cc12 | -0.97% (inactive)
COCCOC(=O)c1c(C)oc2ccc(OC(=O)c3c(OC)cccc3OC)cc12 | 9.56% (inactive)
COCCOC(=O)c1c(C)oc2ccc(OCc3ccccc3)cc12 | 0.54% (inactive)
CC(=O)Oc1ccc2c(C)cc(=O)oc2c1 | 74.8% (inactive)
COc1ccccc1N(CC(=O)NCc1ccccc1)C(=O)CCC(=O)Nc1cc(C)ccn1 | -0.58% (inactive)
Clc1cccc(-c2nnc(-c3ccccc3)o2)c1 | 10.9% (inactive)
N#CCC(=O)Nc1ccc(C(=O)NCc2ccccn2)cc1 | -2.46% (inactive)
CCC(=O)c1cc(F)c(N2CCN(S(=O)(=O)c3ccc(C)cc3)CC2)cc1C | 4.53% (inactive)
O=C(CN1C(=O)CCSc2ccccc21)N1CCC2(CC1)OCCO2 | -1.04% (inactive)
CCc1nnc(NC(=O)CSc2nnc(COc3ccccc3)n2Cc2ccccc2)s1 | -6.06% (inactive)
O=C(NCc1ccccc1)c1c[nH]c2cc3c(cc2c1=O)OCCO3 | -8.63% (inactive)
CC(c1ccccc1C(O)c1ccccc1)N(C)C (stereo not given) | -3.64% (inactive)
CC(c1ccccc1C(O)(c1ccccc1)c1ccccc1)N(C)C (stereo not given) | 12.7% (inactive)
COc1ccc(CNC(=O)CCn2c(=O)[nH]c3ccccc3c2=O)cc1 | -0.21% (inactive)
CCn1c(C2CCN(S(=O)(=O)c3ccc(OC)cc3)CC2)n[nH]c1=S | 2.92% (inactive)
Cc1ccc(C2C(C#N)=C(N)Oc3n[nH]c(C)c32)cc1 (stereo not given) | -5.8% (inactive)
Cc1[nH]nc2c1C(c1ccc(-c3ccccc3C#N)o1)C(C#N)=C(N)O2 (stereo not given) | -1.71% (inactive)
Cc1[nH]nc2c1C(c1ccco1)C(C#N)=C(N)O2 (stereo not given) | 5.49% (inactive)
Cc1[nH]nc2c1C(c1ccc(Cl)cc1)C(C#N)=C(N)O2 (stereo not given) | -11.2% (inactive)
O=C1CCC(c2ccccc2)=NN1 | -7.26% (inactive)
CC(C)=C1C2CCC1C1C(=O)N(c3ccc(C)c(C)c3)C(=O)C21 (stereo not given) | 2.47% (inactive)
Cn1cc(Br)c(C(=O)NC(=S)Nc2ccc(S(N)(=O)=O)cc2)n1 | -5.09% (inactive)
Cc1cc(C(=O)Nc2cccnc2Cl)on1 | -0.41% (inactive)
Cc1occc1-c1nnc(SCC(=O)Nc2nccs2)n1CCc1ccccc1 | 1.51% (inactive)

Structure (SMILES) | inhibition
CC(=O)Nc1nc(-c2ccc([N+](=O)[O-])cc2)cs1 | -3.92% (inactive)
COCC(=O)Nc1nc(-c2ccc([N+](=O)[O-])cc2)cs1 | 0.01% (inactive)
Cc1csc(NC(=O)c2ccc(C(=O)Nc3nc(C)cs3)cc2)n1 | -5.15% (inactive)
COc1ccc(CC(=O)Nc2nc(-c3cccc([N+](=O)[O-])c3)cs2)cc1 | 1.75% (inactive)
CC(=O)Nc1nc(-c2cccs2)cs1 | -6.43% (inactive)
Cc1csc(NC(=O)c2ccc(C)c([N+](=O)[O-])c2)n1 | 3.94% (inactive)
Cc1cc(NS(=O)(=O)c2ccc(NC(=O)NC(C)(C(F)(F)F)C(F)(F)F)cc2)no1 | 3.8% (inactive)
CCN1CCN(C(=O)CCNC(=O)Cn2ccc3ccccc3c2=O)CC1 | -4.7% (inactive)
O=C(O)c1ccc(Cn2cnc3scc(-c4ccccc4)c3c2=O)cc1 | 1.45% (inactive)
CCc1cccc2c(C(=O)CSc3nnc(-c4ccoc4C)n3C)c[nH]c12 | -9.96% (inactive)
Cc1ccc2nc3c(cc2c1)CC1(C(=O)N(C)C(=O)N(C)C1=O)C1COCCN31 (stereo not given) | 15.8% (inactive)
Cc1ccc(-n2c(=S)[nH]c3[nH]ncc3c2=O)cc1 | 1.01% (inactive)
O=C1Nc2cc(C(=O)N3CCc4ccccc4C3)ccc2S/C1=C\c1ccccc1 | 27.6% (inactive)
COc1ccc(/C=C2\Sc3ccc(C(=O)N4CCc5ccccc5C4)cc3N(C)C2=O)cc1 | 23.7% (inactive)
CCCCSc1nc2ccc(Nc3nc(N4CCOCC4)nc(N4CCOCC4)n3)cc2s1 | 7.41% (inactive)
COCc1cc(=O)n2[nH]c(SCc3ccccc3)nc2n1 | -0.4% (inactive)
CC(C)COc1ncnc2c1sc1nc3c(cc12)COC(C)(C)C3 | -12.6% (inactive)
Cc1cc(NCCN2CCOCC2)n2nc(C)c(-c3ccccc3)c2n1 | 2.31% (inactive)
Cc1nn2c(N3CCCC3)cc(C(C)C)nc2c1-c1ccccc1 | -3.85% (inactive)
CCCc1cc(N2CCCC2)n2nc(C)c(-c3ccccc3)c2n1 | -0.95% (inactive)
CC(=O)Nc1ccc(Nc2cc(C)nc3c(-c4ccc(Cl)cc4)c(C)nn23)cc1 | 21.5% (inactive)
Cc1cc(Nc2ccccc2)n2nc(C)c(-c3ccccc3)c2n1 | 3.74% (inactive)
Cc1nn2c(NCc3ccccn3)cc(C(C)(C)C)nc2c1-c1ccccc1 | 68.6% (inactive)
Cc1nn2c(NCc3ccccn3)cc(C(C)C)nc2c1-c1ccccc1 | 99.8% (inactive)
Cc1cc(NCCCN2CCOCC2)n2nc(C)c(-c3ccccc3)c2n1 | 1.95% (inactive)
